High-throughput results from PubChem BioAssay.
Pf growth 96h: Primary qHTS for delayed death inhibitors of the malarial parasite plastid, 96 hour incubation; P. falciparum luciferase reporter growth, 96 h; Potency, µM (titrated, usually from 28.7 µM), most hits filed as inhibitors; actives 6.9% (n = 320,000)
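Parasite growth measured via integrated firefly luciferase reporter in P. falciparum. Infected erythrocytes at 2% hematocrit, 0.05% parasitemia final were treated 96 hours at 37 C under 5% CO2, and luminescence was read.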
Pf growth 48h: Primary qHTS for delayed death inhibitors of the malarial parasite plastid, 48 hour incubation | Potency, µM (top dose mostly 28.7 µM), most hits filed as inhibitors | P. falciparum luciferase growth in erythrocytes, 48 h | actives 5.9% (n = 310,000) | AID 504832, 2011
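Here the parasites carry a stable luciferase gene and grow inside erythrocytes in Albumax-based RPMI medium with compound for one erythrocytic cycle. Activity is scored as loss of luminescent signal.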
Cycloheximide cs: Cycloheximide Counterscreen for Small Molecule Inhibitors of Shiga Toxin. cell reporter, cycloheximide protein synthesis inhibition counterscreen. max response, %. actives 12% (n = 300,000); in the data active = max response mostly above about 13%, no sharp cut-off; inactive = mostly below about 14%; also: read at 38.3 µM for the half of the compounds with a filed dose
Shiga toxin inh: A qHTS for Small Molecule Inhibitors of Shiga Toxin | Vero cells, Shiga toxin protein synthesis inhibition reporter | inhibition, % at 38.7 µM | actives 9.2% (n = 290,000) | AID 2315, 2010; in the data active = inhibition mostly above about 28%, no sharp cut-off; inactive = mostly below about 43%
A number is an active result; . = inactive; ? = inconclusive; / = no result given; ! = repeats disagree; [ ] = dose if it differs, or a comment. Shown are actives, neighbours in structure and some others; about 21% of the full set was active somewhere. Unless noted, calls follow the shape of the dose curve; as a rule, active = well fitted inhibition curve with a large enough effect; inconclusive = small, poorly fitted or top-dose-only effect, or another doubt; inactive = no such curve, though single readings can be large or run the other way.

SMILES	Pf growth 96h	Pf growth 48h	Cycloheximide cs	Shiga toxin inh
CCCCC[C@H](O)/C=C\[C@@H]1[C@H](O)CC(=O)[C@@H]1CCCCCCC(=O)O	5.1µM	?	/	/
O=C(NCc1cccs1)Nc1ccc2c(c1)OCO2	.	.	39.8	68.7
CSCCC(NC(=O)COc1ccccc1)C(=O)N1CCN(c2ccccc2O)CC1 (stereo not drawn)	.	?	/	/
Cc1cc(C(F)F)n2nc(C(=O)Nc3cccc(C(F)(F)F)c3)nc2n1	?	.	.	.
COc1cccc(C(=O)CSc2nnc(CNc3nc(-c4ccccc4)cs3)n2C)c1	.	?	.	.
CC1CN(C(=O)CCNC(=O)c2ccc(Cl)cc2)CC(C)O1 (stereo not drawn)	.	.	.	.
COc1ccc(C(=O)c2c(NC(C)=O)sc3c2CCN(C(=O)OC(C)(C)C)C3)cc1	9.3µM	8.3µM	.	.
CC(NC(=O)c1c(Cl)cnn1C)C1CCCO1 (stereo not drawn)	.	.	.	.
CCN(CC)C(=O)c1ccc(-c2nnc(Nc3ccc(O)cc3)c3ccccc23)cc1	.	?	.	/
C/C(CC(=O)Nc1cc(Cl)ccc1C)=N\NC(N)=O	.	.	.	.
CCOCCCNC(=O)C1(O)c2ccccc2NC(=O)N1c1ccc(Cl)cc1 (stereo not drawn)	?	.[0.00184 µM]	.	.
COCC1CCCCN1C(=O)c1ccc(OC2CCN(Cc3ccccn3)CC2)cc1 (stereo not drawn)	?	.	.	.
NNC(=O)c1cccc(COc2ccc(Br)cc2)c1	.	.	67.7	148.7
COC(CN(C(=O)CCl)C(C(=O)NC1CCCC(C)C1C)c1ccc(C)cc1)OC (stereo not drawn)	?	.	.	.
CCC(C)NC(=O)c1ccc(C)c(NC(=O)C2=C(C)OCCS2)c1 (stereo not drawn)	.	.	.	.
CCOC(=O)C1CCN(C2=C(NS(=O)(=O)c3ccc(Br)cc3)C(=O)c3ccccc3C2=O)CC1	?	?	16	.
COc1ccc(C23CC4CC(CC(C4)C2)C3)cc1C(=O)NCCN(C)C	12µM	?	.	.
Cc1cccc(NC(=O)NCCc2ccc(Cl)cc2)c1	.	?	.	.
COc1c(N2CCN(C(=S)NCc3ccccc3)C(C)C2)c(F)cc2c(=O)c(C(=O)O)cn(C3CC3)c12 (stereo not drawn)	2.9µM	9.3µM	.	.
CCn1c(NCc2cccs2)nc2ccccc21	?	.	.	.
COc1ccc(/C=N/NC(=O)c2ccn[nH]2)cc1COc1ccc([N+](=O)[O-])c(C)c1	?	?	35	55
COc1cccc(NC(=O)COC(=O)Cc2ccc(Cl)cc2)c1	.	.	.	.
CCc1cc2c(SCC(=O)N3CCCC3=O)ncnc2s1	?	.	/	/
CCc1nnc(NC(=O)CSc2nnc(CNC(=O)c3cc(OC)c(OC)c(OC)c3)o2)s1	?	?	.	96
COc1ccc(C(=O)Nc2ccccc2C(=O)O)cc1Cl	.	.	27.4	65.6
SMILES	Pf growth 96h	Pf growth 48h	Cycloheximide cs	Shiga toxin inh
CCOC(=O)c1cc2cc(OC)ccc2[nH]1	.	.	49	110
O=C(OCc1c(F)cccc1Cl)c1cccnc1Cl	.	.	.	.
O=C(COc1ccc(-c2ccccc2)cc1)N/N=C/c1cc(O)ccc1Br	8.3µM	.	.	.
O=C(Nc1c2c(nn1-c1ccc(F)cc1)CS(=O)(=O)C2)c1ccc(Br)o1	?	11.7µM	.	.
CNC(=O)/C(=C\c1cccc(Oc2ccccc2)c1)NC(=O)c1ccccc1	?	.	.	.
COc1cccc(COCCN2CCN(S(=O)(=O)c3ccccc3)CCC2=O)c1	/	/	.	.
NC(=O)c1ccccc1NC(=O)COc1ccc(Cl)cc1	.	.	29	90
CCCC(=O)NCc1nc2ccccc2n1C	.	.	.	.
O=C(N/N=C/c1cccc2ccccc12)c1cccs1	.	.	72.7	87.3
Cc1cc(C)c2[nH]c(=O)c(CN(CC3CCCO3)C(=S)Nc3ccccc3)cc2c1 (stereo not drawn)	.	.	.	.
NS(=O)(=O)c1ccc(NC(=O)/C=C/c2cn(-c3ccccc3)nc2-c2cccc(Cl)c2)cc1	.	10.4µM	.	.
Cc1cc(Cl)ccc1NNC(=O)CCc1ccccc1	?	?	.	.
Cc1ccc2nc(N3C(=O)C(O)=C(C(=O)c4ccco4)C3c3cccs3)sc2c1 (stereo not drawn)	.	.	34	68
CN(Cc1nc(-c2cccnc2)no1)S(=O)(=O)c1ccc2ccccc2c1	.	.	.	.
CCOc1nc(NCCO)nc(Nc2cc(Cl)ccc2OC)n1	.	?	.	.
CC(C)=NNc1nc(-c2ccc(N3C(=O)CCC3=O)cc2)cs1	.	.	20	.
CC(C)c1ccc(C2c3[nH]c4ccccc4c3C[C@H]3C(=O)N(c4ccccc4C(=O)N4CCC[C@@H]4C(=O)O)C(=O)N23)cc1 (stereo partly drawn)	8.28µM	9.28µM	.	.
Cc1ccccc1C(=O)O/N=C/c1c(N2CCOCC2)n(C)c2ccccc12	2.3µM	2.6µM	.	.
Cn1c(SCc2nc3ccccc3c(=O)[nH]2)nc2ccccc21	.	.	17	.
COc1ccc(CC(C)Nc2cccc(SC)c2)cc1 (stereo not drawn)	8.3µM	.	.	.
CCC(C)NC(=O)c1cc(-c2ccc3c(c2)OCO3)on1 (stereo not drawn)	.	.	38	57
Cc1ccc(NC(=O)CSc2n[nH]c(-c3ccco3)n2)cc1	.	.	28	.
Clc1cccc(CNc2nc(-c3cccnc3)nc3ccccc23)c1	?	?	.	.
Cc1cc(C)cc(NC(=O)CSc2nc(CSc3ccc(Cl)cc3)cc(=O)[nH]2)c1	.	.	.	.
O=C(COC(=O)c1cccc(Br)c1)Nc1ccc2[nH]c(=O)[nH]c2c1	.	.	/	/
SMILES	Pf growth 96h	Pf growth 48h	Cycloheximide cs	Shiga toxin inh
Cc1ccccc1S(=O)(=O)Cc1ccc(C(=O)NC2CC2)o1	.	.	.	.
COc1ccc(CNC(=O)C/C(C)=N/NC(=O)COc2cccc(C)c2)cc1	.	.	.	.
COc1ccc(OCC(=O)Nc2nc3ccccc3[nH]2)cc1	.	/	22	38
CCCc1cc(N2CCOCC2)n2nc(C)c(-c3ccccc3)c2n1	.	.	18.0	.
CC(C)CC1NC(=O)N(CC(=O)Nc2ccc(OCc3ccccc3)cc2)C1=O (stereo not drawn)	.	.	/	/
CCCn1nnnc1NC(=O)COc1ccc(Br)cc1	?	.	.	.
O=C(CCS(=O)(=O)c1ccccc1)NCCS(=O)(=O)c1ccccc1	.	.	.	.
Nc1ccc(CCc2nc3ccccc3o2)cc1	?	.	28.2	.
CC(=O)NC(CCS(C)(=O)=O)C(=O)Nc1ccc2c(c1)OCCO2 (stereo not drawn)	?	.	.	42
